The record followed here is PubChem BioAssay (NCATS).

The nature of assay [1]: qHTS for identification of novel therapeutic agents for treatment of microphthalmiaassociated transcription factor (MiT) renal cell carcinoma (RCC) (AID 1963991). The settings on record: CellTiter-Glo, 48 h, stronger effect = lower value. A digest of the protocol:
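Three TFE3-fusion RCC cell lines (UOK109, UOK124, UOK145), 500 cells/well, were exposed to the 1912-compound MIPE 4.0 library for 48 hours at 37 C. Viability was read by CellTiter-Glo luminescence, normalised to DMSO (100%) and empty wells (0%), with 11-concentration curve fits.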

Assay [2] is described as follows: qHTS profiling for inhibitors of Plasmodium falciparum proliferation (AID 504749).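 Also: 0% = DMSO vehicle and full inhibition = artemisinin control; nearly all actives have a fitted effect of over 60% in size.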 The conditions noted are these: P. falciparum in erythrocytes, SYBR Green DNA, 72 h. A digest of the protocol: (§1)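 Three-day growth assay of blood-stage parasites in erythrocytes (0.3% parasitemia, 2.5% hematocrit) at 37 C, 5% CO2, quantified by SYBR Green DNA staining after overnight detergent lysis.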

In assay [3] the test system is 3D7. Described as above. The settings on record: P. falciparum in erythrocytes, SYBR Green DNA, 72 h; series mostly up to 28.7 µM. In a few lines:
as §1

In assay [4] the test system is 7G8. Described as above. The conditions noted are these: P. falciparum in erythrocytes, SYBR Green DNA, 72 h; series mostly up to 28.7 µM. In a few lines: as §1
Assay [5] concerns AA1029. Described as above. The conditions noted are these: P. falciparum in erythrocytes, SYBR Green DNA, 72 h; series mostly up to 28.7 µM. In a few lines: as §1
For assay [6], the system named is AS120. Described as above. The conditions noted are these: P. falciparum in erythrocytes, SYBR Green DNA, 72 h; series mostly up to 28.7 µM. A digest of the protocol: as §1
Assay [7] has as its system ATS189. Described as above. The conditions noted are these: P. falciparum in erythrocytes, SYBR Green DNA, 72 h; series mostly up to 28.7 µM. In a few lines:
as §1

Assay [8] concerns ATS95. The assay is described as above. The settings on record: P. falciparum in erythrocytes, SYBR Green DNA, 72 h; series mostly up to 28.7 µM. In a few lines: as §1
In assay [9] the test system is C2A. The description is as above. The settings on record: P. falciparum in erythrocytes, SYBR Green DNA, 72 h; series mostly up to 28.7 µM. In a few lines:
as §1

Assay [10] relates to CP185. The assay is described as above. The conditions noted are these: P. falciparum in erythrocytes, SYBR Green DNA, 72 h; series mostly up to 28.7 µM. In a few lines:
as §1

The subject of assay [11] is CP191. The assay is described as above. The conditions noted are these: P. falciparum in erythrocytes, SYBR Green DNA, 72 h; series mostly up to 28.7 µM. In a few lines: as §1
In assay [12] the test system is CP192. Described as above. The conditions noted are these: P. falciparum in erythrocytes, SYBR Green DNA, 72 h; series mostly up to 28.7 µM. In a few lines: as §1
The test system of assay [13] is CP194. The description is as above. The settings on record: P. falciparum in erythrocytes, SYBR Green DNA, 72 h; series mostly up to 28.7 µM. In a few lines:
as §1

The subject of assay [14] is CP201. The assay is described as above. The conditions noted are these: P. falciparum in erythrocytes, SYBR Green DNA, 72 h; series mostly up to 28.7 µM. In a few lines: as §1
In assay [15] the test system is CP203. The description is as above. The settings on record: P. falciparum in erythrocytes, SYBR Green DNA, 72 h; series mostly up to 28.7 µM. A digest of the protocol: as §1
Assay [16] relates to CP211. The assay is described as above. The settings on record: P. falciparum in erythrocytes, SYBR Green DNA, 72 h; series mostly up to 28.7 µM. In a few lines:
as §1

Assay [17] concerns CP215. Described as above. The settings on record: P. falciparum in erythrocytes, SYBR Green DNA, 72 h; series mostly up to 28.7 µM. In a few lines:
as §1

For assay [18], the system named is CP217. The description is as above. The conditions noted are these: P. falciparum in erythrocytes, SYBR Green DNA, 72 h; series mostly up to 28.7 µM. In a few lines:
as §1

In assay [19] the test system is CP237. Described as above. The settings on record: P. falciparum in erythrocytes, SYBR Green DNA, 72 h; series mostly up to 28.7 µM. A digest of the protocol:
as §1

Assay [20] relates to CP238. Described as above. The settings on record: P. falciparum in erythrocytes, SYBR Green DNA, 72 h; series mostly up to 28.7 µM. A digest of the protocol: as §1
[21] abbreviates: TFE3-RCC UOK109 viability, measured here: UOK109 Z-AUC.
The mark [22] stands for this setting: TFE3-RCC viability, measured here: UOK124 Z-AUC.
The mark [23] stands for this setting: TFE3-RCC viability, measured here: UOK145 Z-AUC.
Setting [24] is: at 28.7 µM (top of the series), parasite line A.
Where [25] appears, read: at 28.7 µM (top of the series), parasite line B.

Records with an inconclusive call do not appear. Calls of active or inactive are those of the source. Calls follow the shape of the dose curve; as a rule, active = well fitted inhibition curve with a large enough effect; inconclusive = small, poorly fitted or top-dose-only effect; inactive = flat fitted curve, though single readings scatter. Non-standard residues stand in square brackets, D forms with d. Residues, ends and D or L forms follow the SMILES beside them. *: point of attachment. Sta = CC(C)C[C@H](N)[C@@H](O)CC(=O)O; Isovaleryl = CC(C)CC(=O)*

In the case of `CN(C)CCc1c[nH]c2ccc(Cn3cncn3)cc12`, the values for the z-score in [1] (setting [21]), in assay [1] (setting [22]) and in [1] (setting [23]) were 0.0634, 0.723 and 0.764, respectively. Also, the values for the activity, negative = inhibition in [2] (setting [24]) and in assay [2] (setting [25]) were 15.9% (inactive) and -0.428% (inactive), respectively. Moreover, the Potency result in assay [3], in [4], in assay [5], in [6], in assay [7] and in assay [8] was “inactive” throughout. Moreover, the Potency result in assay [9], in assay [10], in assay [11], in assay [12], in [13] and in assay [14] was “inactive” each time. Further, the Potency result in [15], in assay [16], in [17], in [18], in assay [19] and in assay [20] was “inactive” throughout.

On to `C=CCc1cc(OC)c(O)c(C(=O)NCCO)c1`, for which the figures for the z-score in assay [1] (setting [21]), in [1] (setting [22]) and in assay [1] (setting [23]) were 0.957, 0.641 and 1.25, respectively. In addition, the figures for the activity, negative = inhibition in assay [2] (setting [24]) and in [2] (setting [25]) were 6.75% (inactive) and 10.3% (inactive), respectively. The Potency result in [3], in assay [4], in assay [5], in assay [6], in [7] and in [8] was “inactive” throughout. In addition, the Potency entry in assay [9], in [10], in assay [11], in assay [12], in [13] and in assay [14] was “inactive” each time. For the same compound, the Potency result in assay [15], in assay [16], in assay [17], in [18], in [19] and in [20] was “inactive” throughout.

For `CC(C)CC(=O)N[C@H](C(=O)N[C@H](C(=O)N[C@@H](CC(C)C)[C@@H](O)CC(=O)N[C@@H](C)C(=O)N[C@@H](CC(C)C)[C@@H](O)CC(=O)O)C(C)C)C(C)C` (Isovaleryl-VV[Sta]A[Sta]-OH), the z-score in assay [1] (setting [21]) amounted to 0.353; in [1] (setting [22]) it was 0.618; in assay [1] (setting [23]) it was 0.758.

For `NS(=O)(=O)c1cc(C(=O)O)c(NCc2ccco2)cc1Cl`, the z-score in assay [1] (setting [21]) is -0.035; in assay [1] (setting [22]), -0.245; in [1] (setting [23]), 0.387.

`COC(=O)N[C@H](C(=O)N[C@@H](Cc1ccccc1)[C@@H](O)CN(Cc1ccc(-c2ccccn2)cc1)NC(=O)[C@@H](NC(=O)OC)C(C)(C)C)C(C)(C)C`: the z-score was 0.351 in [1] (setting [21]), -0.0676 in [1] (setting [22]) and 2.98 in assay [1] (setting [23]).

On to `Cc1nccn1CC1CCc2c(c3ccccc3n2C)C1=O` (stereo not given), for which the results for the z-score in assay [1] (setting [21]), in assay [1] (setting [22]) and in assay [1] (setting [23]) were 0.748, 0.745 and 0.411, respectively.

In the case of `CCOc1cc(CC(=O)N[C@@H](CC(C)C)c2ccccc2N2CCCCC2)ccc1C(=O)O`, the z-score in assay [1] (setting [21]) was 0.724; in assay [1] (setting [22]), 0.688; in assay [1] (setting [23]) it was 0.737. Besides, the activity, negative = inhibition is 4.74% (inactive) in [2] (at 12.8 µM (top of the series), parasite line A) and 10.7% (inactive) in [2] (at 12.8 µM (top of the series), parasite line B). Also, the Potency entry in [3], in assay [4], in [5], in assay [6], in assay [7] and in [8] was “inactive” throughout. The Potency result in assay [9], in assay [10], in assay [11], in assay [12], in [13] and in assay [14] was “inactive” throughout. Also, the Potency entry in assay [15], in assay [16], in assay [17], in assay [18], in [19] and in assay [20] was “inactive” in each case.

On to `Cc1nc(-c2ccc(OCC(C)C)c(C#N)c2)sc1C(=O)O`, for which the figures for the z-score in assay [1] (setting [21]), in [1] (setting [22]) and in [1] (setting [23]) were 1.16, 0.952 and 0.581, respectively.

As to `CC1=C(C)C(=O)C(C(CCCCCC(=O)O)c2ccccc2)=C(C)C1=O` (stereo not given), the z-score in [1] (setting [21]) is 0.248; in assay [1] (setting [22]), 0.105; in [1] (setting [23]), -0.311. For the same compound, the activity, negative = inhibition is -13.8% (inactive) in [2] (setting [24]) and -26.9% (inactive) in [2] (setting [25]). Also, the Potency entry in assay [4], in [5], in assay [8], in assay [10], in assay [11] and in assay [12] was “inactive” each time. The Potency entry in assay [14], in assay [19] and in [20] was “inactive” each time.

As to `O=C(CS(=O)Cc1ccco1)NCC=CCOc1cc(CN2CCCCC2)ccn1` (stereo not given), the z-score turned out to be 0.673 in assay [1] (setting [21]), 0.332 in assay [1] (setting [22]) and 0.715 in [1] (setting [23]). Moreover, the activity, negative = inhibition is 3.29% (inactive) in [2] (setting [24]) and -5.5% (inactive) in assay [2] (setting [25]). Also, the Potency result in assay [3], in assay [4], in assay [5], in assay [6], in assay [7] and in assay [8] was “inactive” each time. Also, the Potency result in assay [9], in [10], in assay [12], in [13], in assay [14] and in assay [15] was “inactive” throughout. Besides, the Potency result in assay [16], in assay [17], in assay [18], in assay [19] and in assay [20] was “inactive” in each case.
